Sampled rows, rich in hits. Any-hit rate of the full collection: about 12%.
HP1b chromo inh: inhibitors of HP1-beta chromodomain binding to methylated histone tails. AID 540317. Potency, µM (series often up to 114 µM), actives largely listed as inhibitors. AlphaScreen HP1-beta / biotin-H3K9me3 peptide binding. P83916. 390,000 tested, 0.56% active; also: nearly all actives have a fitted effect of over 70% in size
Target sequence (P83916 whole entry, looked up): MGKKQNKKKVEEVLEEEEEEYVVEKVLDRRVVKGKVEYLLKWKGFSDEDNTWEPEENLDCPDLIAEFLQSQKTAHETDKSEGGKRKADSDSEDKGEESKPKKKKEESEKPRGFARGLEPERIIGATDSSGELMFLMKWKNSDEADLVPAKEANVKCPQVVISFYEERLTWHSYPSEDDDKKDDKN
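Compound inhibition of the preformed complex between 50 nM HP1-beta and 50 nM biotinylated H3K9me3 peptide was read by AlphaScreen. Buffer was PBS pH 7.4 with 0.01% Tween-20. Incubations ran 30 min at room temperature, with 10 ug/mL donor/acceptor beads.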
PLK1 PBD block: inhibitors of human PLK1 polo-box domain binding; P53350; Plk1 PBD binding of FITC phosphopeptide, fluorescence polarization; Potency, µM, hits mostly inhibitors; 360,000 tested, 2.8% active; AID 720504; also: series mostly up to about 57 µM; nearly all actives have a fitted effect of over 65% in size
G9a inh: G9a (human) methyltransferase inhibition. Q96KQ7. G9a H3K9 monomethylation, AlphaScreen, 2 h. Potency, µM (titrated, usually from 102 µM), hits mostly inhibitors. 350,000 tested, 8.8% active; also: nearly all actives have a fitted effect of over 75% in size
Target sequence (Q96KQ7 913-1193 limits assumed): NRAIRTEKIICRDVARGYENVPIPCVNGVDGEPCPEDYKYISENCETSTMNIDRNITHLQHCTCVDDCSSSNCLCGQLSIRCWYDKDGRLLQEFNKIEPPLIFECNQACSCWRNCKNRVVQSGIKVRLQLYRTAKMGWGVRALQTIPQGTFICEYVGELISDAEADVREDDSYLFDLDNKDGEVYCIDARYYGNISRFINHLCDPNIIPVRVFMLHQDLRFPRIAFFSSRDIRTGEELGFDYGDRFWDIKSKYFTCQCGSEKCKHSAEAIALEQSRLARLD
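Step 1: enzyme (final 20 nM) with compound, 15 min RT. Step 2: substrate peptide 500 nM and SAM 20 uM, 2 h RT. Step 3: anti-H3K9me1 antibody and AlphaScreen beads, 10 min, then plate read.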
JMJD2A Tudor inh: JMJD2A Tudor domain (human) inhibition | Potency, µM (top dose mostly 114 µM), hits mostly inhibitors | O75164 | AlphaScreen JMJD2A-Tudor / H3K4me3 peptide binding | AID 504339 | 390,000 tested, 4.4% active; also: nearly all actives have a fitted effect of over 50% in size
BAZ2B inh: BAZ2B (human) inhibition | Q9UIF8 | AlphaScreen BAZ2B-H3K14Ac peptide displacement | Potency, µM (titrated, usually from 114 µM), most hits filed as inhibitors | 360,000 tested, 4.4% active; also: nearly all actives have a fitted effect of over 60% in size
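In this displacement format the biotinylated H3(5-23) peptide acetylated at Lys14 serves as ligand at 50 nM, with BAZ2B at 50 nM in PBS pH 7.4 containing 0.01% Tween-20. Donor and acceptor beads are 10 ug/mL final.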
Sfp inh: blocks B. subtilis Sfp PPTase activity. Biochemical Sfp PPTase activity, qHTS. Potency, µM, actives largely listed as inhibitors. 310,000 tested, 3.5% active;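 also: the enzyme is Sfp with the accession as filed and its product quenches rhodamine fluorescence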
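Fluorescence-quenching assay: 15 nM Sfp-PPTase preincubated 15 min at room temperature with compound, then 5 uM rhodamine-CoA and 12.5 uM BHQ-2-labelled YbbR peptide added. Fluorescence (ex 525/em 598 nm) read at start and after 30 min; difference gives rate.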
Hits are given with their value; - = inactive; ? = inconclusive; . = no result given; ! = a repeat was not active; [ ] = another dose, or the depositor's remark. Calls follow the shape of the dose curve; as a rule, active = well fitted curve in the direction sought with a large enough effect; inconclusive = small, poorly fitted or top-dose-only effect, or another doubt; inactive = no such curve, though single readings can be large; an effect the other way counts as inactive or inconclusive.

SMILES	HP1b chromo inh	PLK1 PBD block	G9a inh	JMJD2A Tudor inh	BAZ2B inh	Sfp inh
O=S(=O)(Cc1noc(-c2ccc(Cl)cc2)n1)Cc1ccco1	-	-	.	-	?	4µM
O=C1CCC(C(=O)OCC(=O)N2N=C3/C(=C\c4ccccc4)CCCC3C2c2ccccc2)N1 (stereo not given)	-	-	.	?	.	.
Cc1ccc(CNC(=O)c2ccc3c(c2)N(Cc2cccc(C)c2)C(=O)CS3)cc1	-	.	-	-	-	.
O=S1(=O)CCC(NCC2CCCO2)C1 (stereo not given)	-	-	50.1µM	-	-	-
C[C@H]1COC(=O)[C@H]2CCCN2C(=O)[C@@H](C)COC(=O)[C@H](Cc2ccccc2)NC1=O	.	.	.	.	.	-
CN(C)c1ccc(C(CNS(=O)(=O)c2ccc(Cl)cc2)N2CCOCC2)cc1 (stereo not given)	-	.	?	?	39.8µM	.
O=C(Cc1csc2ccccc12)NCC1CC1	.	-	.	.	.	.
O=C(NC(=S)NCc1ccco1)c1cccc(Cl)c1	.	.	71µM	.	?	-
COC(=O)[C@@H]1[C@@H](C)N(CCc2cc(OC)c(OC)c(OC)c2)C(=O)N[C@H]1c1ccccc1	.	.	.	.	.	-
COc1ccccc1-c1nc(-c2ccc(Br)o2)no1	-	-	50.1µM!	-	-	-
Cn1c(SCC(=O)N/N=C/C=C/c2ccco2)nc2ccccc21	-	-	7.08µM	?	44.7µM	-
O=C1OC(Nc2nc(-c3ccc(F)cc3)cs2)c2ccccc21 (stereo not given)	-	-	-	-	-	-
Cc1c(NC(=O)c2ccco2)cccc1-c1nc2cccnc2s1	-	-	14.1µM	?	-	?
CN1CCN(CCCNC(=O)c2ccc(Cn3c(=S)[nH]c4ccc(Br)cc4c3=O)cc2)CC1	-	-	32µM	?	?	-
O=C(NC1CC1)c1ccc2c(Cl)c3c(nc2c1)CCCC3	-	-	?	-	-	-
COc1ccc(CCNC2CC(=O)N(CCc3ccccc3)C2=O)cc1OC (stereo not given)	-	-	?	-	-	-
Cn1c(=O)c2c(SCc3cccnc3)nc(CC(C)(C)C)nc2n(C)c1=O	-	-	-	-	-	56µM
Cc1ccc(C)c(NC(=O)c2cc(S(=O)(=O)N3CCCCC3)ccc2N2CCOCC2)c1	-	-	-[12.7 µM]	-	-	.
CC1=NN(c2ccc(F)cc2)C(=O)C1C(c1cccc(O)c1)c1c(C)[nH]n(-c2ccc(F)cc2)c1=O (stereo not given)	-	5.32µM	?	-[11.4 µM]	-	-
O=C(Nc1cccc(S(=O)(=O)N2CCCC2)c1)c1cc(=O)[nH]c2ccccc12	-	-	-[2.33 µM]	-	-	.
CC(=O)c1cccc(NC(=O)CSc2ncc3c(n2)-c2cc(Cl)ccc2N(Cc2ccccc2)S3(=O)=O)c1	-	.	-	-	-	.
O=c1[nH]c(CN2CCN(c3ccc([N+](=O)[O-])cc3)CC2)nc2ccsc12	-	-	-	?	?	-
COC(=O)C1Cc2ccccc2CN1S(=O)(=O)c1ccc(F)cc1 (stereo not given)	-	-	-	-	-	-
O=C(Cn1ncc(Cl)c(Cl)c1=O)N1CCN(Cc2ccccc2)CC1	-	-	56µM	-	-	-
Cc1ccc(CCNC(=O)Cn2ncc3c([nH]c4ccc(C)cc43)c2=O)cc1	-	.	-	-	-	.
SMILES	HP1b chromo inh	PLK1 PBD block	G9a inh	JMJD2A Tudor inh	BAZ2B inh	Sfp inh
C=CCNC(=O)/C(C#N)=C/c1c(N2CCN(c3ccc(OC)cc3)CC2)nc2c(C)cccn2c1=O	?	?	-[2.33 µM]	25µM	?	-
CCOC(=O)C1CCCN(CC(O)COCc2ccc3c(c2)OCO3)C1 (stereo not given)	?	-	11µM	1µM	56µM	-
O=C(O)/C=C\C(=O)Nc1ccc(F)c(F)c1F	-	-	40µM	-	-	-
COc1ccc(CCN2C(=O)CC(Nc3ccc(N4CCOCC4)cc3)C2=O)cc1OC (stereo not given)	-	-	14.1µM	?	44.7µM	-
CCc1ccc(OC(C)c2nnc(SCC(=O)Nc3ncccc3C)n2C)cc1 (stereo not given)	-	-	11µM	?	-	-
C#CCOCCOCCOCCNc1nc(N2CCN(C(=O)CCCCCCCCCCNC(=O)[C@@H](CCC(=O)O)n3cc(CCCCCN)nn3)CC2)nc(N2CCN(C(=O)CCCCCCCCCCNC(=O)[C@H]([C@@H](C)CC)n3cc(CCCCCN)nn3)CC2)n1	-	-	-[2.33 µM]	?	56µM	.
Cc1ccc(S(=O)(=O)N2CC(=O)NC(=O)C2)cc1	-	-	-	-	-	-
CC(CN1c2ccccc2Sc2ccccc21)N(C)C (stereo not given)	-	-	15µM!	?	45µM	50µM!
O=C(NCCO)c1c(O)c2cccc3c2n(c1=O)CC3	-	-	?	56µM	-	-
O=C1NC(=S)N/C1=C\c1cccc([N+](=O)[O-])c1	-	-	50.1µM	-	-	56.2µM
OCCN(CCCn1c(-c2ccncc2)nc2ccccc21)c1nc(CN2CCCCC2)cs1	-	-	-	-	-	-
COCCNC(=O)c1ccccc1N(Cc1ccccc1)S(=O)(=O)c1ccccc1	-	-	.	-	.	.
CC1(C)CC(=O)C2=C(C1)NC(SCC(=O)Nc1ccccc1)=C(C#N)C2c1ccco1 (stereo not given)	-	-	-[12.7 µM]	-	-	-
O=C(CCCCCN1CCN(c2ccccc2-c2ccccc2)CC1)NC1CCCc2ccccc21 (stereo not given)	.	.	13µM	.	.	.
COC(=O)/C=C/CC(C)OS(N)(=O)=O (stereo not given)	-	-	-	-	-	-
CCCCc1nc2sc3c(=O)[nH]c(=S)[nH]c3c2c2c1CCC2	-	-	.	20µM	.	.
O=C(/C=C/c1ccco1)Nc1cc(Cl)ccc1C(=O)O	-	?	8.9µM	?	?	56µM
CCOC(=O)c1c(NC(=O)CCS(=O)(=O)c2ccccc2)sc2c1CCN(C(C)C)C2	-	-	.	-	-	-
O=C1C(=O)N(CCO)C(c2cccc(F)c2)/C1=C(\O)c1ccc(Cl)cc1 (stereo not given)	-	-	-[0.501 µM]	-	?	-
CC[C@H](C)[C@H](NC(=O)CNC(=O)[C@H](C)NC(=O)[C@H](C)N)C(=O)NCC(=O)N[C@H](C(=O)N[C@@H](CC(C)C)C(=O)N[C@H](C(=O)N[C@H](C(=O)O)C(C)C)[C@@H](C)O)[C@@H](C)CC	.	.	.	.	.	-
CCOC(=O)C1Oc2ccccc2C(c2ccccc2)=C1C(C)=O (stereo not given)	.	.	-	.	.	-
O=C(N/N=C/c1cccc(OC(=O)c2ccco2)c1)c1ccc(F)cc1	-	-	-	-	-	-
CCOC(=O)CNC(=O)c1c2c(nc3ccccc13)CCCC2	-	-	.	-	-	-
CN(C)c1ccccc1C(=O)N1CCCC(C(=O)c2ccc3ccccc3c2)C1 (stereo not given)	-	-	50.1µM	?	?	-
N#Cc1c(-c2ccc(C(F)(F)F)cc2)cc(-c2ccccc2)[nH]c1=S	-	24µM	-	-	-	-
COc1cc2c(c(O)c1OC)-c1c(cc(OC)c(OC)c1O)[C@@H](OC(=O)c1ccccc1)[C@@](C)(O)[C@@H](C)[C@@H]2OC(C)=O	.	.	-	.	50µM	-
CCN(CC)CCN(C(=O)c1ccc(Br)s1)c1nc2cc3c(cc2s1)OCCO3	-	-	50.1µM	-	.	-
C=CCNC(=O)CN(c1cccc(Br)c1)S(C)(=O)=O	-	-	-	-	-	-
CN1CCC(C(=O)C(=O)O)C1=O (stereo not given)	71µM	-	.	20µM	.	.

Bioassay records (PubChem)
